# Measurements reported in PubChem BioAssay (NCI).
# Compounds without any hit were thinned out: in the full panel of roughly 83,000, 20% have a hit.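 Activity criterion: percent growth below 10, measured after cells in 96-well plates were exposed to a single compound concentration for 48 hours.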 Values without a mark were called inactive. Calls of active or inactive are those of the source.
# Assays:
# Assay in all cases: NCI-60 one-dose screen, 48 h (100 = growth as untreated, 0 = no growth, -100 = all killed)
# Conditions in all cases: 10 µM unless noted
# NCI-H23 lung = system: NCI-H23 lung
# NCI-H226 lung = system: NCI-H226 lung
# NCI-H322M lung = system: NCI-H322M lung
# HOP-62 NSCLC = system: HOP-62 NSCLC
# NCI-H460 lung = system: NCI-H460 lung
# HOP-92 NSCLC = system: HOP-92 NSCLC
# NCI-H522 lung = system: NCI-H522 lung
# A549/ATCC NSCLC = system: A549/ATCC NSCLC
# 786-0 renal = system: 786-0 renal
# COLO 205 colon = system: COLO 205 colon
# DU-145 prostate = system: DU-145 prostate
# K-562 leukemia = system: K-562 leukemia
# MALME-3M melanoma = system: MALME-3M melanoma
# MDA-MB-231 breast = system: MDA-MB-231 breast
# RXF 393 renal = system: RXF 393 renal
# SF-268 CNS = system: SF-268 CNS
# SF-295 CNS = system: SF-295 CNS
# SF-539 CNS = system: SF-539 CNS
# UACC-257 melanoma = system: UACC-257 melanoma
# M14 melanoma = system: M14 melanoma
Compound,growth (NCI-H23 lung),growth (NCI-H226 lung),growth (NCI-H322M lung),growth (HOP-62 NSCLC),growth (NCI-H460 lung),growth (HOP-92 NSCLC),growth (NCI-H522 lung),growth (A549/ATCC NSCLC),growth (786-0 renal),growth (COLO 205 colon),growth (DU-145 prostate),growth (K-562 leukemia),growth (MALME-3M melanoma),growth (MDA-MB-231 breast),growth (RXF 393 renal),growth (SF-268 CNS),growth (SF-295 CNS),growth (SF-539 CNS),growth (UACC-257 melanoma),growth (M14 melanoma)
C=C1C(=O)O[C@H]2[C@H]1CC/C(CNC(=O)/C=C/c1ccccc1)=C\CC[C@@]1(C)O[C@@H]21,54.5%,64.8%,71.9%,80.3%,39.7%,-40.9% (active),-86.8% (active),46.8%,-64.4% (active),-64.7% (active),-34.3% (active),1.51% (active),-50.1% (active),-15.2% (active),-90.2% (active),48.1%,62.3%,-63.8% (active),-55.1% (active),-63.2% (active)
N#Cc1cc(-c2nc3ccccc3s2)c(=O)n(NS(=O)(=O)c2ccccc2)c1N,102%,85.7%,108%,90.1%,106%,104%,94.2%,117%,106%,122%,116%,104%,112%,91%,113%,97.4%,111%,100%,111%,107%
CC1(C)CC[C@]2(C(=O)O)CC[C@]3(C)C(=CC[C@@H]4[C@@]5(C)Cc6c([nH]c7ccccc67)C(C)(C)[C@@H]5CC[C@]43C)[C@@H]2C1,32.8%,48.9%,27.3%,28.2%,16.7%,60.3%,31.5%,17.8%,37.7%,-15.5% (active),49.5%,28.8%,115%,65.5%,67.2%,54%,36.7%,36.2%,88.5%,76.4%
NC1=NN=C(N)C1=Cc1cc2ccccc2n2nnnc12,99%,100%,105%,96.8%,105%,87.4%,95%,103%,93.9%,99.7%,100%,92.9%,108%,95.5%,110%,98.6%,99.3%,102%,98.3%,111%
N#C/C(=C\c1ccc(Cl)cc1)n1nnc2cc(F)c(F)cc21,30%,83.8%,33.9%,59.1%,-22.2% (active),5.41% (active),3.72% (active),32.8%,14.7%,8.61% (active),14%,11.5%,14.8%,11.9%,-18.6% (active),35.7%,86%,3.56% (active),27.7%,11.1%
Cc1ccc(NC(=O)c2cc(-c3nc4ccccc4s3)c(=O)n(NS(=O)(=O)c3ccc(Cl)cc3)c2N)cc1,102%,80.6%,97.8%,106%,105%,103%,94.4%,100%,101%,114%,107%,100%,112%,96.1%,112%,94.2%,101%,97.2%,104%,99.4%
COc1ccc(C(C)=O)c(OC)c1,105%,95.1%,124%,103%,115%,75.5%,89.9%,105%,103%,113%,113%,118%,110%,102%,117%,111%,110%,103%,97.8%,108%
